Data reported in the supplement of paper PMC8183993.
Values joined by “and” are separate entries in the source; they are usually repeats but may differ in a detail not shown here. Equal entries are not always repeated. Structures can show the parent of a compound that is named as a salt. ± gives the standard deviation of the averaged measurements. The full ranking holds about 3,100 compounds; the median of “mean cytoplasmic OPP incorporation (global translation) relative to DMSO” is about 100, and the lowest 2% start at about 56. This excerpt belongs to a sample that is enriched for the lowest values.

Test system: U2OS
Assay: mean cytoplasmic OPP incorporation (global translation) relative to DMSO (% of DMSO); higher = more protein synthesis
Conditions: 10 µM; 24 h
Protocol: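 Primary image-based screen in U2OS cells: compounds at 10 uM for 24 h, then a 1 h o-propargyl-puromycin (OPP) pulse, click labelling, and high-throughput microscopy. Mean cytoplasmic OPP intensity and nuclei count were normalised to DMSO wells within each plate (DMSO = 100) and averaged over triplicate plates.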

Compound | mean cytoplasmic OPP incorporation
CNC(=O)c1ccccc1Nc1nc(Nc2ccc(N3CCOCC3)cc2OC)ncc1Cl | 90.7 ± 4.2
CCOc1cc(N2CCC(O)CC2)ccc1Nc1ncc2c(n1)N(C)c1ccccc1C(=O)N2C | 110
COc1cc(N2CCC(N)CC2)ccc1Nc1ncc(Cl)c(-c2c[nH]c3ccccc23)n1 | 36.5
c1ccc2c(Cc3c[nH]c4ccccc34)c[nH]c2c1 [Diindolylmethane] | 93.7
OCc1c[nH]c2ccccc12 [Indole-3-carbinol] | 113
O=C(/C=C/c1ccc(CN(CCO)CCc2c[nH]c3ccccc23)cc1)NO [LAQ824 (NVP-LAQ824, Dacinostat)] | 47.7
CC(C)C[C@H](NC(=O)N[C@H](C(=O)N[C@@H](CCC(N)=O)C(=O)N[C@@H](C)C=O)[C@@H]1CCNC(=N)N1)C(=O)O [Elastatinal] | 98.9
COc1cc(OC)c(C(=O)CCCCN2CCC3(CC2)NC(=O)NC3=O)cc1NS(=O)(=O)c1ccc(C(F)(F)F)cc1 | 129
CC1(C)C(=O)NC2=C1C(=O)C(=O)c1ccccc12 | 59.6 and 42.6
CC1(C)CCC2=C(O1)c1ccccc1C(=O)C2=O | 110
CC1=CC(=O)c2ccccc2C1=O [Menadione] | 95.2
c1cc2c(cc1C1CCCCC1)c1c3n2CCNC3CCC1 (configuration not stated) [Tetrindole mesylate] | 129
C=C(C)[C@@H](CC=C(C)C)C[C@@]12C[C@@H](CC=C(C)C)C(C)(C)[C@@](CC=C(C)C)(C(=O)C(C(=O)c3ccc(O)c(O)c3)=C1O)C2=O [Garcinol] | 100
C[C@@H](NCc1cc(Br)cc2[nH]c(=O)c(=O)[nH]c12)P(=O)(O)O | 96.4
Cc1ccc(NC(=O)c2ccc(CN3CC[C@H](N(C)C)C3)c(C(F)(F)F)c2)cc1Nc1nccc(-c2cncnc2)n1 [Bafetinib (INNO-406)] | 118
Cc1ccc(C(=O)Nc2ccc(CN3CCN(C)CC3)c(C(F)(F)F)c2)cc1C#Cc1cnc2cccnn12 | 32.7
Cc1ccc(C(=O)Nc2ccc(CN3CCN(C)CC3)c(C(F)(F)F)c2)cc1C#Cc1cnc2[nH]ncc2c1 [GZD824 Dimesylate] | 37.4
Cc1ccc(C(=O)Nc2cccc(C(F)(F)F)c2)cc1Nc1nc(-c2cccnc2)nc2c1cnn2C | 145
O=C(Cc1ccccc1)Nc1cccc(C(=O)Nc2ccccc2C(=O)O)c1 | 106
S=c1ccss1 [1,2-Dithiole-3-thione] | 115
CC[C@H](C)[C@H](N)C(=O)N1CCSC1 [P32/98 hemifumarate salt] | 107
O=C(/C=C/c1ccc2ccccc2n1)c1ccncc1 | 26.3
C=CC(=O)c1ccc2ccccc2c1 | 100
NC(=O)c1ccncc1 [Isonicotinamide] | 109
COc1cc2c(NC3CCN(C)CC3)nc(N3CCCN(C)CC3)nc2cc1OCCCN(C)C | 112
CCn1nnc2c(N3CCOCC3)nc(-c3ccc(NC(=O)Nc4ccc(C(=O)N5CCN(C)CC5)cc4)cc3)nc21 | 67.6

Compound | mean cytoplasmic OPP incorporation
Cc1c(C(=O)NC2CCCCC2)sc2nc3ccc(N)cc3n12 | 106
NC(=O)Nc1sc(-c2ccc(F)cc2)cc1C(N)=O | 76.5 ± 9.7
NC(=O)Nc1cc(-c2cccc(F)c2)sc1C(=O)N[C@H]1CCCNC1 | 25.1
C[C@H]1O[C@@H](O[C@H]2[C@@H](O)C[C@H](O[C@H]3[C@@H](O)C[C@H](O[C@H]4CC[C@@]5(C)[C@H](CC[C@@H]6[C@@H]5C[C@@H](O)[C@]5(C)[C@@H](C7=CC(=O)OC7)CC[C@]65O)C4)O[C@@H]3C)O[C@@H]2C)C[C@H](O)[C@@H]1O [Digoxin] | 19
Oc1ccc(-c2nc3cc(O)cc(Br)c3o2)cc1 | 89.5
O=C[C@@H]1CCCN1C(=O)[C@@H]1CCCN1C(=O)OCc1ccccc1 [Z-Prolyl-prolinal] | 98
N#C/C(=C\c1ccc(O)c(O)c1)C(=O)NCCCCc1ccccc1 | 87.8
CCCCC[C@H](O)CC(=O)CCc1ccc(O)c(OC)c1 [Gingerol] | 102
NC(C(=O)O)c1cc(O)cc(O)c1 (racemic) | 107
N[C@@H](Cc1cc(I)c(O)c(I)c1)C(=O)O [3,5-Diiodo-L-tyrosine] | 100
O=C1Nc2ccc([N+](=O)[O-])cc2C1=O [5-Nitroisatin] | 104
CS(=O)(=O)Nc1ccc([N+](=O)[O-])cc1Oc1ccccc1 [Nimesulide] | 97.3 ± 5.5
O=[N+]([O-])c1ccc2c(c1)S(=O)(=O)C=C2 [Stattic] | 48.5
O=C(O)c1ccc(-c2ccc3cc(O)c(C45CC6CC(CC(C6)C4)C5)cc3c2)cc1 | 98.8
Cc1ccc(C(=O)c2cc(/C=C/C(=O)NO)n(C)c2)cc1 | 99.3
C1CCC(C(CC2CCCCN2)C2CCCCC2)CC1 (configuration not stated) [Perhexiline maleate] | 53
CNC(C)C1CCC(N)C(OC2C(N)CC(N)C(OC3OCC(C)(O)C(NC)C3O)C2O)O1 (configuration not stated) [Gentamycin sulfate (Gentacycol)] | 107
NCC1CCN(c2nccc(-c3ccc4ccccc4c3)n2)CC1 | 88.3
C[C@H]1CC[C@@]2(OC1)O[C@H]1C[C@H]3[C@@H]4CC[C@@H]5C[C@@H](O[C@@H]6O[C@H](CO)[C@H](O)[C@H](O)[C@H]6O[C@@H]6O[C@H](CO)[C@@H](O)[C@H](O)[C@H]6O)CC[C@]5(C)[C@H]4CC[C@]3(C)[C@H]1[C@@H]2C [Timosaponin A-III] | 111
C=CC(=O)Nc1cccc(Oc2nc(Nc3ccc(N4CCN(C)CC4)cc3)ncc2Cl)c1 | 64.9
C=CC(=O)Nc1cccc(Sc2nc(Nc3ccc(N4CCN(C)CC4)cc3)ncc2Cl)c1 | 57.4
CNC(=O)c1nn(C)c2c1C(C)(C)Cc1cnc(Nc3ccc(N4CCN(C)CC4)cc3)nc1-2 | 89.3 and 44.9
O=C(NC[C@H](O)CN1CCc2ccccc2C1)c1ccnc(NC2CCC2)c1 | 107
NCCCCCCCCCCNS(=O)(=O)c1cccc2c(Cl)cccc12 [A-7 hydrochloride] | 115
CC(C)c1ccc(Cn2ccc3c4c(N)nc(NC5CC5)nc4ccc32)cc1 | 40.1
O=C(NCCN1CCCCC1)c1ccc(I)cc1 [N-[2-(Piperidinylamino)ethyl]-4-iodobenzamide] | 100
